# Measurements reported in the supplement of paper PMC8975748.
# Where a name gives a salt, the structure may show the parent alone.
# Test system: Saccharomyces cerevisiae BY4741 SeMeCo community
# Experiment: z-score of subpopulation abundance vs DMSO median, subpopulation auxotrophic for M; higher = larger share of this subpopulation than in DMSO controls
# Conditions: 10 µM; 24 h; SM minimal medium; subpopulation (auxotrophy): M
# Method: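 Fluorescent four-plasmid SeMeCo (self-establishing metabolically cooperating S. cerevisiae BY4741 community; plasmids pH-mRuby2, pL-mWasabi, pU-eCFP, pM-TagRFP657) was grown 24 h in minimal SM medium with each Selleck FDA-approved drug at 10 µM in 384-well plates. Cells were fixed and imaged by high-content confocal microscopy. For each auxotrophic subpopulation (and the prototroph), a z-score gives the deviation from the DMSO vehicle-control population median.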
row,SMILES,z-score of subpopulation abundance
1,CC[C@H](C)C(=O)O[C@H]1C[C@@H](C)C=C2C=C[C@H](C)[C@H](CC[C@@H]3C[C@@H](O)CC(=O)O3)[C@H]21 [Lovastatin],0.85
2,O=C1CN2Cc3c(ccc(Cl)c3Cl)N=C2N1 [Anagrelide HCl],-0.78
3,C#C[C@]1(O)CC[C@H]2[C@@H]3CCc4cc(OC5CCCC5)ccc4[C@H]3CC[C@@]21C [Quinestrol],0.32
4,CC/C(=C(/CC)c1ccc(O)cc1)c1ccc(O)cc1 [Diethylstilbestrol],0.52
5,CCN(CC)CCNC(=O)c1cc(Cl)c(N)cc1OC [Metoclopramide],0.35
6,CC[C@H]1OC(=O)[C@H](C)[C@@H](O[C@H]2C[C@@](C)(OC)[C@@H](O)[C@H](C)O2)[C@H](C)[C@@H](O[C@@H]2O[C@H](C)C[C@H](N(C)C)[C@H]2O)[C@](C)(O)C[C@@H](C)[C@@H]2N[C@@H](COCCOC)O[C@H]([C@H]2C)[C@]1(C)O [Dirithromycin],0.26
7,CC1(C)S[C@@H]2[C@H](NC(=O)[C@H](NC(=O)N3CCNC3=O)c3ccccc3)C(=O)N2[C@H]1C(=O)O [Azlocillin sodium salt],-0.54
8,CN1CCN(CCCN2c3ccccc3Sc3ccc(C(F)(F)F)cc32)CC1 [Trifluoperazine 2HCl],-0.02
9,C[C@@H](O)[C@H]1C(=O)N2C(C(=O)O)=C(S[C@@H]3CN[C@H](C(=O)Nc4cccc(C(=O)O)c4)C3)[C@H](C)[C@H]12 [Ertapenem sodium],0.04
10,COC(=O)Nc1nc2cc(C(=O)c3ccccc3)ccc2[nH]1 [Mebendazole],-0.56
11,CC1=C(C(=O)O)N2C(=O)[C@@H](NC(=O)[C@H](N)c3ccc(O)cc3)[C@H]2SC1 [Cefadroxil hydrate],-0.99
12,Cc1nc(NC(=O)N2CCC[C@H]2C(N)=O)sc1-c1ccnc(C(C)(C)C(F)(F)F)c1 [Alpelisib (BYL719)],-0.14
13,CC/C(=C(\c1ccccc1)c1ccc(OCCN(C)C)cc1)c1ccccc1 [Tamoxifen],0.18
14,Nc1nc(O)c2ncn(CCC(CO)CO)c2n1 [Penciclovir],-0.61
15,CC(C(=O)O)c1ccc2c(c1)CC(=O)c1ccccc1S2 (stereo not given) [Zaltoprofen],1.11
16,CN[C@H]1CC[C@@H](c2ccc(Cl)c(Cl)c2)c2ccccc21 [Sertraline HCl],0.18
17,NCC[C@H](O)C(=O)N[C@@H]1C[C@H](N)[C@@H](O[C@H]2O[C@H](CN)[C@@H](O)[C@H](O)[C@H]2O)[C@H](O)[C@H]1O[C@H]1O[C@H](CO)[C@@H](O)[C@H](N)[C@H]1O [Amikacin hydrate],-0.02
18,Cc1nnc(SCC2=C(C(=O)O)N3C(=O)[C@@H](NC(=O)Cn4cnnn4)[C@H]3SC2)s1 [Cefazolin Sodium],0.3
19,c1cnc2cc3c(cc2n1)[C@@H]1CNC[C@H]3C1 [Varenicline Tartrate],-0.55
20,OCCN1CCN(CCCN2c3ccccc3Sc3ccc(C(F)(F)F)cc32)CC1 [Fluphenazine dihydrochloride],-0.08

row,SMILES,z-score of subpopulation abundance
1,c1ccc2[nH]c(-c3cscn3)nc2c1 [Thiabendazole],0.77
2,CC(C)[C@H](N)C(=O)OCCOCn1cnc2c(=O)nc(N)[nH]c21 [Valaciclovir HCl],-0.55
3,CN(C)CC/C=C1/c2ccccc2Sc2ccc(Cl)cc21 [Chlorprothixene],0.73
4,CN(C)c1cc(NC(=O)CNC(C)(C)C)c(O)c2c1CC1CC3C(N(C)C)C(=O)C(C(N)=O)=C(O)C3(O)C(=O)C1=C2O (stereo not given) [Tigecycline],-1.16
5,O=c1n(CCCN2CCN(c3cccc(Cl)c3)CC2)nc2ccccn12 [Trazodone HCl],2.19
6,CN(C)CCN1C(=O)c2cccc3cc(N)cc(c23)C1=O [Amonafide],0.34
7,Cc1nc(=O)c2cc(CN(C)c3ccc(C(=O)N[C@@H](CCC(=O)O)C(=O)O)s3)ccc2[nH]1 [Raltitrexed],0.3
8,Cc1cc(-n2c(=O)[nH]c(=O)n(C)c2=O)ccc1Oc1ccc(SC(F)(F)F)cc1 [Toltrazuril],-0.11
9,CO/N=C(\C(=O)N[C@@H]1C(=O)N2C(C(=O)OCOC(=O)C(C)(C)C)=C(/C=C\c3scnc3C)CS[C@H]12)c1csc(N)n1 [Cefditoren Pivoxil],0.2
10,Nc1c(CC(=O)O)cccc1C(=O)c1ccc(Br)cc1 [Bromfenac Sodium],0.38
11,CN1CCC[C@@H]1Cc1c[nH]c2ccc(CCS(=O)(=O)c3ccccc3)cc12 [Eletriptan HBr],0.9
12,CN1C(C(=O)Nc2ccccn2)=C(O)c2ccccc2S1(=O)=O [Piroxicam],-0.1
13,Oc1c(Cl)cc(Cl)cc1Sc1cc(Cl)cc(Cl)c1O [Bithionol],-3.78
14,CCCCCc1ccc(C)cc1O [Amylmetacresol],-0.65
15,CC(=O)NO [Acetohydroxamic acid],-0.27
16,CNS(=O)(=O)CCc1ccc2[nH]cc(C3CCN(C)CC3)c2c1 [Naratriptan HCl],0.48
17,COc1ccc(C2CNC(=O)C2)cc1OC1CCCC1 (stereo not drawn) [S- (+)-Rolipram],-0.3
18,CC(C)c1c(C(=O)Nc2ccccc2)c(-c2ccccc2)c(-c2ccc(F)cc2)n1CC[C@@H](O)C[C@@H](O)CC(=O)O [Atorvastatin],-2.26
19,COCC1=C(C(=O)OC(C)OC(=O)OC(C)C)N2C(=O)[C@@H](NC(=O)/C(=N\OC)c3csc(N)n3)[C@H]2SC1 (stereo not given in full) [Cefpodoxime proxetil],0.5
20,Fc1ccc([C@@H]2CCNC[C@H]2COc2ccc3c(c2)OCO3)cc1 [Paroxetine mesylate],-0.51
